Measurements from PubChem BioAssay (NCI).
About 83,000 compounds went through this panel and 20% of them were active in at least one assay; those are over-represented in the sample as a whole.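 Percent growth is the endpoint: 0 to 100 indicates growth inhibition (40 means 60% inhibition), 0 means no net growth, and negative values indicate cell death.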 A number with no mark means an inactive call. The source made the active and inactive calls. How the source made its calls: active means growth percent below 10; inactive means the rest.

How the values were obtained:
Assay in all cases: NCI-60 one-dose screen, 48 h (100 = growth as untreated, 0 = no growth, -100 = all killed)
Settings in all cases: 10 µM unless noted
[1] = system: NCI-H23 lung
[2] = system: NCI-H226 lung
[3] = system: NCI-H322M lung
[4] = system: HOP-62 NSCLC
[5] = system: NCI-H460 lung
[6] = system: HOP-92 NSCLC
[7] = system: A549/ATCC NSCLC
[8] = system: 786-0 renal
[9] = system: DU-145 prostate
[10] = system: K-562 leukemia
[11] = system: MALME-3M melanoma
[12] = system: MDA-MB-231 breast
[13] = system: RXF 393 renal
[14] = system: SF-268 CNS
[15] = system: SF-295 CNS
[16] = system: SF-539 CNS
[17] = system: UACC-257 melanoma
[18] = system: M14 melanoma
[19] = system: COLO 205 colon
[20] = system: NCI-H522 lung

CCN1CCN(c2ccc(NC(=O)Nc3nc4ccc(-c5ccccc5OC)cc4s3)cc2)CC1
growth [1]: -16.8% (active)
growth [2]: 56.6%
growth [3]: -86% (active)
growth [4]: -66.2% (active)
growth [5]: -64.4% (active)
growth [6]: 2.16% (active)
growth [7]: -77.1% (active)
growth [8]: -80.7% (active)
growth [9]: -84.4% (active)
growth [10]: -67.4% (active)
growth [11]: -80.3% (active)
growth [12]: -74% (active)
growth [13]: -74.2% (active)
growth [14]: -59.4% (active)
growth [15]: -79.9% (active)
growth [16]: -82.6% (active)
growth [17]: -71.9% (active)
growth [18]: -70.1% (active)

Oc1ccccc1-c1nc2c3ccccc3c3ccccc3c2o1
growth [1]: 85.5%
growth [2]: 85.8%
growth [3]: 92.4%
growth [4]: 101%
growth [5]: 69.6%
growth [6]: 83.8%
growth [7]: 90.9%
growth [8]: 99.2%
growth [19]: 85.7%
growth [9]: 104%
growth [10]: 88.1%
growth [11]: 91.9%
growth [12]: 81.7%
growth [13]: 109%
growth [14]: 89.8%
growth [15]: 115%
growth [16]: 105%
growth [17]: 101%
growth [18]: 103%

CCOC(=O)c1c(C)nc2c(c1N)CC(=O)N2CCc1ccccc1
growth [1]: 53.2%
growth [2]: 42.1%
growth [3]: 59.3%
growth [4]: 5.73% (active)
growth [5]: 6.52% (active)
growth [6]: 25.3%
growth [7]: 23%
growth [8]: 8.72% (active)
growth [19]: 10.7%
growth [9]: 9.55% (active)
growth [10]: 11.7%
growth [11]: 49.1%
growth [12]: 31.8%
growth [13]: 27.1%
growth [14]: 24%
growth [15]: 15.6%
growth [16]: 13.7%
growth [17]: 56.6%
growth [18]: 18%

O=C(N/N=C/C[C@@H]1[C@@H](/C=C/[C@@H](O)COc2cccc(Cl)c2)[C@H](O)C[C@@H]1O)c1ccncc1
growth [1]: 98.2%
growth [2]: 89.3%
growth [3]: 101%
growth [4]: 79.4%
growth [5]: 102%
growth [6]: 93.7%
growth [7]: 89%
growth [8]: 105%
growth [9]: 108%
growth [10]: 95.9%
growth [11]: 98.1%
growth [12]: 101%
growth [13]: 105%
growth [14]: 103%
growth [15]: 99.5%
growth [16]: 104%
growth [17]: 77.5%
growth [18]: 99.6%

Nc1c(C(=O)Nc2cccc3ccccc23)sc2nc3c(cc12)CCCCC3
growth [1]: 44.8%
growth [2]: 72.7%
growth [3]: 51.3%
growth [4]: 38.9%
growth [5]: 9.6% (active)
growth [6]: 63.2%
growth [7]: 19.3%
growth [8]: 30.5%
growth [19]: 2.61% (active)
growth [9]: 18.4%
growth [10]: 8.68% (active)
growth [11]: 75.7%
growth [12]: 49.4%
growth [13]: 17.5%
growth [14]: 46.3%
growth [15]: 21.1%
growth [16]: -1.19% (active)
growth [17]: 63%
growth [18]: 1.3% (active)

CN(C)C1=NCCN1
growth [1]: 99.3%
growth [2]: 99.4%
growth [3]: 105%
growth [4]: 107%
growth [5]: 110%
growth [6]: 74.8%
growth [7]: 90%
growth [8]: 89.6%
growth [19]: 111%
growth [9]: 108%
growth [10]: 95.6%
growth [11]: 97.2%
growth [12]: 105%
growth [13]: 108%
growth [14]: 104%
growth [15]: 101%
growth [16]: 104%
growth [17]: 103%
growth [18]: 95.7%

COC(=O)/C=C/c1cc(OC)c2c(c1)[C@@H](C(=O)OC)[C@H](c1ccc(OC)c(OC)c1)O2
growth [1]: 38.9%
growth [2]: 79.4%
growth [3]: 98.3%
growth [4]: 24.9%
growth [5]: 59.7%
growth [6]: 66.8%
growth [7]: 67.2%
growth [8]: 37.9%
growth [19]: 23.9%
growth [9]: 14%
growth [10]: 10.8%
growth [11]: 44.3%
growth [12]: 53.4%
growth [13]: -12.2% (active)
growth [14]: 59.6%
growth [15]: 18.4%
growth [16]: -7.1% (active)
growth [17]: 44.7%
growth [18]: 2.02% (active)

C=C1C(=O)O[C@H]2[C@H]1CC/C(C=Nc1c(N)cc(C(F)(F)F)cc1Br)=C\CC[C@@]1(C)O[C@@H]21
growth [1]: 30%
growth [2]: 38.3%
growth [4]: 52%
growth [5]: 26.7%
growth [6]: -15.5% (active)
growth [20]: -68% (active)
growth [7]: 58%
growth [8]: -41.8% (active)
growth [19]: -52.1% (active)
growth [9]: 19.3%
growth [10]: -8.9% (active)
growth [11]: -8.38% (active)
growth [12]: -16% (active)
growth [13]: -63.4% (active)
growth [14]: 27.6%
growth [15]: 83.3%
growth [16]: 18.6%
growth [17]: 34%
